For assay [1], the target named is T1, Serine/threonine-protein kinase D2 (Homo sapiens) (UniProt Q9BZL6).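 Also: mean value of PRKD2 inhibition, from the GSK PKIS screening panel.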
T1 sequence (whole entry): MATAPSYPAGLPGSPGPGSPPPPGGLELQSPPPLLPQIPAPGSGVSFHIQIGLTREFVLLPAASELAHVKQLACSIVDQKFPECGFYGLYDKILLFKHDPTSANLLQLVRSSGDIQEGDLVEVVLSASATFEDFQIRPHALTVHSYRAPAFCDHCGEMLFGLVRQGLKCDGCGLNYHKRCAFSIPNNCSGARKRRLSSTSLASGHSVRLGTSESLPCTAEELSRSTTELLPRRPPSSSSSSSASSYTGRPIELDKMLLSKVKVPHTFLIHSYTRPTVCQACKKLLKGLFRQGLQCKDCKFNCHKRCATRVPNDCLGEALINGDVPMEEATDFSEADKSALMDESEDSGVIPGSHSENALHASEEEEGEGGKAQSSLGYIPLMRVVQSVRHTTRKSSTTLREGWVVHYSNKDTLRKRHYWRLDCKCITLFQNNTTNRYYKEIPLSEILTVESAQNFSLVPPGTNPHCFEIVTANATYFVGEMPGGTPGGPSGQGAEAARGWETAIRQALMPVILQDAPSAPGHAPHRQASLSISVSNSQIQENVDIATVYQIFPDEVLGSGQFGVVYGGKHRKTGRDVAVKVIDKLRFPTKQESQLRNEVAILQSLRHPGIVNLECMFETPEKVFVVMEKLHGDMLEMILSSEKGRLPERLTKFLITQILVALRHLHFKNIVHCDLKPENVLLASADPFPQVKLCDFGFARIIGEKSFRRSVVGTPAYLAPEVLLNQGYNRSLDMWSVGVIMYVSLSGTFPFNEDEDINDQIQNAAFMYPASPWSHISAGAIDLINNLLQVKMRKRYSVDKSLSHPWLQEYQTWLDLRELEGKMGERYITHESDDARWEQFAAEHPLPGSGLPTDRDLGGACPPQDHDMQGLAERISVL
The following applies: at 1 µM.

The target in assay [2] is T2, Serine/threonine-protein kinase D3 (Homo sapiens) (UniProt O94806).
T2 sequence (whole entry): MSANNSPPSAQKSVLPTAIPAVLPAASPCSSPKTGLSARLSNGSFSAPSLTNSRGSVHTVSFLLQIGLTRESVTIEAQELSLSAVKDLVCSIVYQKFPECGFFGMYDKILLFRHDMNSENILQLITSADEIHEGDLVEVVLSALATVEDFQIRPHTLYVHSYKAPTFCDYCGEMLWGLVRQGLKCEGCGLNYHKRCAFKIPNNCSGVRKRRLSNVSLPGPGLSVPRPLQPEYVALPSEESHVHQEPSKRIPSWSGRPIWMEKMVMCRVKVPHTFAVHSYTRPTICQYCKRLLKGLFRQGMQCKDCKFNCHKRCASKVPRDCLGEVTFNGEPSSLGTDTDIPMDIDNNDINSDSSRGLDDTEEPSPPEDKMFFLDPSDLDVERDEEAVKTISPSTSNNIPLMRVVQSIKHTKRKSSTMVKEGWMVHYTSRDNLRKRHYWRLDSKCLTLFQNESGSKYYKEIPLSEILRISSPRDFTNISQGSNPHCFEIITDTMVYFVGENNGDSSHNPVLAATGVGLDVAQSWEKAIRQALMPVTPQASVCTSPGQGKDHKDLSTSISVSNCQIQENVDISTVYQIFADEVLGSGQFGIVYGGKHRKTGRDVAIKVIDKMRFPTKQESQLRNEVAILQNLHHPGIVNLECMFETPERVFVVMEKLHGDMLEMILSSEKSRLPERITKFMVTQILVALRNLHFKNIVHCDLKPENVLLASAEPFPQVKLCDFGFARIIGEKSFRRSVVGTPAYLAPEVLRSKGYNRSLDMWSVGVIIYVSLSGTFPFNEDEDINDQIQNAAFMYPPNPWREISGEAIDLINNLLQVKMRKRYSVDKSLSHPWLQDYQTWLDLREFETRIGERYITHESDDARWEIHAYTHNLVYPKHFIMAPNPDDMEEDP
The following applies: at 0.1 µM.

Assay [3] deals with T2, Serine/threonine-protein kinase D3 (Homo sapiens). The following applies: at 1 µM.
The target in assay [4] is T3, cGMP-dependent protein kinase 1 (Homo sapiens) (UniProt Q13976).
T3 sequence (whole entry): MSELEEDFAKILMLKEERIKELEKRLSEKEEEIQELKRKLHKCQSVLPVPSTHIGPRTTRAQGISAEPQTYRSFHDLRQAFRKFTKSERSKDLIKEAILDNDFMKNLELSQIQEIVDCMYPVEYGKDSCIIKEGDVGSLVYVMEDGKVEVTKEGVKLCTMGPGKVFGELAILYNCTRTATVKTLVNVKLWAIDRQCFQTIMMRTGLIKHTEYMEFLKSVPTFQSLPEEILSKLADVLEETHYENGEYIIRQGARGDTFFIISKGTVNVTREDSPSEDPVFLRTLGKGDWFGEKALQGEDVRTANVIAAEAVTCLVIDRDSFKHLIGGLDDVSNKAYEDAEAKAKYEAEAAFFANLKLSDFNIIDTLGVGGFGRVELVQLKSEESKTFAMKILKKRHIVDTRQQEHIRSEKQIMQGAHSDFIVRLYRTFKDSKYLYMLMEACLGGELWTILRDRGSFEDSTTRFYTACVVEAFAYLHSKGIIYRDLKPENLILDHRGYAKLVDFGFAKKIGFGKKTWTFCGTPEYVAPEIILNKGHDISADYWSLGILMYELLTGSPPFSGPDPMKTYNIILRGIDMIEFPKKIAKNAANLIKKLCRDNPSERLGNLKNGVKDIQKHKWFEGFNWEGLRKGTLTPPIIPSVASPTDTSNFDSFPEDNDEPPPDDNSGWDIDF
Particulars: at 0.1 µM.

Assay [5] addresses T3, cGMP-dependent protein kinase 1 (Homo sapiens). Particulars: at 1 µM.
Assay [6] deals with T4, cGMP-dependent protein kinase 2 (Homo sapiens) (UniProt Q13237).
T4 sequence (whole entry): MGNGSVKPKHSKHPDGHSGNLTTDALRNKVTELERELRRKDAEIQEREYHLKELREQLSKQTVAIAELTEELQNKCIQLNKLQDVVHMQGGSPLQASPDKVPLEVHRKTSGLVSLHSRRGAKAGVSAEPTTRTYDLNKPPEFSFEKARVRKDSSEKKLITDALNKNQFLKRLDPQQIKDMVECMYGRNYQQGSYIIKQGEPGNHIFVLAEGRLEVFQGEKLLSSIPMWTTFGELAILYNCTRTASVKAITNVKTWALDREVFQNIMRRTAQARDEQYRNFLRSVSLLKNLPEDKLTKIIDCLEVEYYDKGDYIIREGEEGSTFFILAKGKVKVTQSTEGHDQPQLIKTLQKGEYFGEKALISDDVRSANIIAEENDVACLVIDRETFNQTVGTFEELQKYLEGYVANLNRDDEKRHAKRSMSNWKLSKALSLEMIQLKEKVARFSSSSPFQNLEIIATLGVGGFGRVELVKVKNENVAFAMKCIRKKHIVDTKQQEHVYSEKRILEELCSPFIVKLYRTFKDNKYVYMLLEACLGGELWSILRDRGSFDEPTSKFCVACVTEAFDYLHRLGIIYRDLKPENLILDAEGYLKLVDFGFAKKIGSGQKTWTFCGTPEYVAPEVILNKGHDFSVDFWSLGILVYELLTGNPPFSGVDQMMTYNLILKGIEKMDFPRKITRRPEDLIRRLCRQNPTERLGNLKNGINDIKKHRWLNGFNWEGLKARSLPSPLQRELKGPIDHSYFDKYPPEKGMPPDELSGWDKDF
The following applies: at 0.1 µM.

Assay [7] concerns the target T4, cGMP-dependent protein kinase 2 (Homo sapiens). The following applies: at 1 µM.
The target of assay [8] is T5, cAMP-dependent protein kinase catalytic subunit PRKX (Homo sapiens) (UniProt P51817).
T5 sequence (whole entry): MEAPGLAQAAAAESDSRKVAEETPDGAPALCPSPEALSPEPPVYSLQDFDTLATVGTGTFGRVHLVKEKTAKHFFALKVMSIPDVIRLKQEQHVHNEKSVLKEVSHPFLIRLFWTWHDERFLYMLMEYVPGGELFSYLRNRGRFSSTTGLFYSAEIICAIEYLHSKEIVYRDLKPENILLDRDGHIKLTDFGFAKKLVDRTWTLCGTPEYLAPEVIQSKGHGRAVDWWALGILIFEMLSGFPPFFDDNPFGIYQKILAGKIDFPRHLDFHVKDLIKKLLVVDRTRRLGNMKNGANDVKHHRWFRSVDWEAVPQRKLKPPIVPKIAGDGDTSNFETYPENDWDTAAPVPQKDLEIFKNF
Particulars: at 0.1 µM.

Assay [9] addresses T5, cAMP-dependent protein kinase catalytic subunit PRKX (Homo sapiens). The following applies: at 1 µM.
Assay [10] addresses Rho-associated protein kinase 1 (Homo sapiens) (UniProt Q13464). The following applies: at 0.1 µM.

Here are results for 8 compounds from ChEMBL document CHEMBL1961873, “Compounds: GSK PKIS; Assays: Nanosyn kinase panel” (2012).

Sequence of Rho-associated protein kinase 1 (Homo sapiens) (Q13464 2-1354 limits assumed): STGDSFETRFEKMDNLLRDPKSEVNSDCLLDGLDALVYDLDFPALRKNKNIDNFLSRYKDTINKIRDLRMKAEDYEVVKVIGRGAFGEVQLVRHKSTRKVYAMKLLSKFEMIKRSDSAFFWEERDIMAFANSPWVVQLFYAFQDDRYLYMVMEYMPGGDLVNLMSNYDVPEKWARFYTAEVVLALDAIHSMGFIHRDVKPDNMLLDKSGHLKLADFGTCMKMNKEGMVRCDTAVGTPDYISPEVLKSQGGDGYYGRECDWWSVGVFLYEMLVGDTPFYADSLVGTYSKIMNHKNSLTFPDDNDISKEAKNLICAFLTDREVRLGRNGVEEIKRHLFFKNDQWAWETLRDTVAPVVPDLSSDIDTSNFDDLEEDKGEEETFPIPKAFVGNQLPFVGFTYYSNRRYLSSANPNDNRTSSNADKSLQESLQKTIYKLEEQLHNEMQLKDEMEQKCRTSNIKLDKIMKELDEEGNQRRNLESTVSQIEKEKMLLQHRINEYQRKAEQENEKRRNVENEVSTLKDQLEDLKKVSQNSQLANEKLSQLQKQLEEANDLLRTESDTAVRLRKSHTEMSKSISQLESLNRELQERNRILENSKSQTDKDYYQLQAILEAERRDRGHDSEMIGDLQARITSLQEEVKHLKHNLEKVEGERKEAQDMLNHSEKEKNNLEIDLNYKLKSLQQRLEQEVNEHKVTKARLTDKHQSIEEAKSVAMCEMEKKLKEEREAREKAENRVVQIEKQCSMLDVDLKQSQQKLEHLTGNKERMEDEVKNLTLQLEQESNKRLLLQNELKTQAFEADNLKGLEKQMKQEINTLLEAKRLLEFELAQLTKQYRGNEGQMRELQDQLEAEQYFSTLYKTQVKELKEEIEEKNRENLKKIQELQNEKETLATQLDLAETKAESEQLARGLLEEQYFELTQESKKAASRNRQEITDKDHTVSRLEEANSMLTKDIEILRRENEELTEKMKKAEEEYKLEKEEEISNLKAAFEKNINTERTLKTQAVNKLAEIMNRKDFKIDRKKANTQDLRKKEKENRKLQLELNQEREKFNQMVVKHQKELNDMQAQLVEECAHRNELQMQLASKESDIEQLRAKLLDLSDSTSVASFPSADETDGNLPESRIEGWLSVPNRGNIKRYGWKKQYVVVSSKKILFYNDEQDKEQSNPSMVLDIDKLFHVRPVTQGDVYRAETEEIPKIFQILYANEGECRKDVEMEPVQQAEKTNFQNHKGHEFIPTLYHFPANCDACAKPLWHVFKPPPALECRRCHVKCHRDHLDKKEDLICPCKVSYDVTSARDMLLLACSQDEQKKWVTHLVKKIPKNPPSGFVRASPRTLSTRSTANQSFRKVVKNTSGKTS

As for `COc1cc2ncn(-c3cc(OCc4ccccc4Cl)c(C(N)=O)s3)c2cc1OC`, the inhibition in assay [1] was 1.64%; in assay [2], 0.33%; in assay [3] it was 0.33%; in assay [4] it was 1.08%; in assay [5], 3.55%; in [6] it was 0.53%. Also, the inhibition in assay [7] is 1.84%; in assay [8] it was -0.05%; in [9], -3.1%; in assay [10] it was -0.3%.

As for `Fc1cccc(COc2ccc(Nc3ncnc4cc(-c5ccc[nH]5)sc34)cc2Cl)c1`, the inhibition was -2.9% in assay [1]; -1.25% in assay [2]; -2.13% in assay [3]; 3.64% in assay [4]; 4.28% in assay [5]; 2.82% in assay [6]. For the same compound, the inhibition was found to be 2.46% in assay [7], 2% in assay [8], 3.5% in assay [9] and 0.2% in assay [10].

Consider `CCn1c(-c2nonc2N)nc2ccncc21`, for which the inhibition turned out to be 3.25% in assay [1]; 0.84% in assay [2]; 2.17% in assay [3]; 0.57% in assay [4]; 3.36% in [5]; 2.12% in assay [6]. The inhibition in [7] is 8.39%; in assay [8] it was 0.91%; in [9], -1.6%; in assay [10], 1.94%.

Regarding `CCCN1CCC(Oc2cc(Nc3nc(Nc4cccc(F)c4C(N)=O)c4cc[nH]c4n3)c(OC)cc2Cl)CC1`, the inhibition amounted to 8.74% in assay [1]; 0.21% in assay [2]; 17.1% in assay [3]; 1.4% in assay [4]; 3.67% in assay [5]; 0.8% in assay [6]. Besides, the inhibition in assay [7] stood at 3.46%; in [8], 7.71%; in assay [9] it was 7.12%; in [10] it was 0.94%.

For `CN(C)c1cc2c(Nc3ccc4nc(Cc5ccccc5)[nH]c4c3)ncnc2cn1`, the inhibition in assay [1] is 5.15%; in assay [2], 5.52%; in assay [3] it was 6.09%; in [4], 5.01%; in [5], 6.25%; in [6] it was 2.1%. Besides, the inhibition is 4.22% in assay [7], 2.16% in assay [8], 2.25% in assay [9] and 5.7% in assay [10].

As to `CN1CCC(C(=O)Nc2n[nH]c3nnc(-c4ccccc4)cc23)CC1`, the inhibition in assay [1] is 6.42%; in assay [2], 4.65%; in [3] it was 5.47%; in assay [4], 3.6%; in assay [5] it was 5.14%; in assay [6], 2.49%. The inhibition in assay [7] is 4.4%; in assay [8], 3.15%; in assay [9], 6.09%; in assay [10] it was 7.45%.

With `COc1cccc(-n2ncc3c(N/N=C/c4cccc(F)c4)ncnc32)c1`, the inhibition was -1.18% in assay [1]; -0.44% in [2]; -0.79% in assay [3]; 2.15% in [4]; 3.23% in assay [5]; 2.4% in assay [6]. Besides, the inhibition was 3.95% in assay [7], 1.69% in assay [8], 2.08% in [9] and 0.34% in assay [10].

On to `COC(=O)Nc1nc2cc(Oc3cccc(NC(=O)Nc4cc(C(F)(F)F)ccc4F)c3)ccc2[nH]1`, for which the inhibition in assay [1] stood at 1.8%; in assay [2], 0.2%; in assay [3] it was 2.71%; in [4], 2.33%; in assay [5], 2.11%; in assay [6] it was 1.2%. In addition, the inhibition in assay [7] was 6.47%; in assay [8], 0.81%; in [9], 2.2%; in [10], -0.55%.

What is called inhibition is the relative decrease from the control value, in per cent.
